Data from PubChem BioAssay (Tox21).
Results filed as inconclusive are left out. Active and inactive are the calls of the source. Unless noted, calls follow the shape of the dose curve; as a rule, active = well fitted curve in the direction sought with a large enough effect in the repeat runs; inconclusive = weak or mixed curves; inactive = no such curve, though single readings can be large; an effect the other way counts as inactive or inconclusive.

Legend:
[1] = Caspase-3/7 induction in CHO-K1 cells by small molecules, qHTS cell viability counter screen (AID 1346979); also: nearly all actives have a fitted effect of over 35% in size; also: potency is read from the fitted curve at half-maximal effect
Method in brief: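 Cells (CHO-K1, wild type) are plated at 1,500 per well and incubated 5hr. Test compounds in DMSO are then pinned in, followed by 16hr at 37C and 5% CO2. Viability is read by CellTiter-Fluor fluorescence after 1hr.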

[2] = Caspase-3/7 induction in HepG2 cells by small molecules, qHTS cell viability counter screen (AID 1346981); also: series mostly up to about 92 µM; nearly all actives have a fitted effect of over 30% in size
Method in brief: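 HepG2, WT, 2,000 cells/well; 5 hr pre-incubation 37 C/5% CO2; compound pin-transferred from DMSO; 16 hr exposure; CellTiter-Fluor, 1 hr; fluorescence read.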

[3] = target: Nuclear receptor subfamily 1 group I member 2 (Homo sapiens) (UniProt O75469); test: Human pregnane X receptor (PXR) small molecule agonists, qHTS assay (AID 1346982); also: nearly all actives have a fitted effect of over 35% in size; also: potency is read from the fitted curve at half-maximal effect
Nuclear receptor subfamily 1 group I member 2 (Homo sapiens), sequence (O75469 whole entry, looked up): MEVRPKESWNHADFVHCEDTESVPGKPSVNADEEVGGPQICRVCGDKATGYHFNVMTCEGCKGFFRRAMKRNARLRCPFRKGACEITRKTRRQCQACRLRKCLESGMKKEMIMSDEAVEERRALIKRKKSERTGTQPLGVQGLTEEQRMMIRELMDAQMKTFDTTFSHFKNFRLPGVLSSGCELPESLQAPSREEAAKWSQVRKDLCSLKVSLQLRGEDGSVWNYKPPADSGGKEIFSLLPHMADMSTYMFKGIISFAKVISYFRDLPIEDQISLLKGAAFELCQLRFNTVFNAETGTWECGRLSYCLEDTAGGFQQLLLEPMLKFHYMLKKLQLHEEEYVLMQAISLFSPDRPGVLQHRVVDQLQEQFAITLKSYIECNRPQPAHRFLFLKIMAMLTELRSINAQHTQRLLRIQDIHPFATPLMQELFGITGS
Method in brief: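 Luciferase signal from ONE-Glo (30 min, room temperature) measured activation of hPXR-driven CYP3A4 reporter expression in PXR-Luc HepG2 cells treated with compounds for 24 hr at 37 C.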

[4] = target: Nuclear receptor subfamily 1 group I member 2 (Rattus norvegicus) (UniProt Q9R1A7); test: Rat pregnane X receptor (rPXR) activation by small molecules, qHTS assay (AID 1346983); conditions: rPXR luciferase reporter cells, One-Glo luminescence, 24 h; hits give high values; also: nearly all actives have a fitted effect of over 20% in size
Method in brief: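 Cell-based rPXR activation assay: rPXR cells, 2,000 per well, rested 5hr at 37 C, then exposed to compounds in DMSO for 24 hr at 37 C. Luciferase activity read by One-Glo luminescence after 30 min at room temperature.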

[5] = target: Nuclear receptor subfamily 1 group I member 2 (Homo sapiens) (UniProt O75469); test: CYP3A4 induction through human pregnane X receptor (PXR) by small molecules, qHTS assay (AID 1346984); also: nearly all actives have a fitted effect of over 40% in size
Method in brief: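 Luminescence readout: luciferase signal after One-Glo (30 min, room temperature), following 3 h at 37C with 3uM final Luciferin-IPA P450 substrate. Cells were DPX-2 (HepG2, PXR/CYP3A4-luc co-transfected) dosed for 24 h.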

[6] = target: Nuclear receptor subfamily 1 group I member 2 (Homo sapiens) (UniProt O75469); test: Human pregnane X receptor (PXR) activation by small molecules, qHTS assay (AID 1346985); also: nearly all actives have a fitted effect of over 40% in size
Method in brief: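 DPX-2 cells (HepG2 co-transfected with a PXR response element and a CYP3A4-promoter luciferase construct) were seeded at 2,000 per well, rested 5 hr at 37C, then exposed to DMSO-dissolved compounds for 24 hr. Activation was read as luciferase luminescence.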

[7] = target: Acetylcholinesterase (Homo sapiens) (UniProt P22303); test: Acetylcholinesterase (AChE) small molecule antagonists: colormetric cell-based qHTS assay (AID 1347395; calls by dose curve; also: nearly all actives have a fitted effect of over 30% in size; also: potency is read from the fitted curve at half-maximal effect)
Acetylcholinesterase (Homo sapiens), sequence (P22303 whole entry, looked up): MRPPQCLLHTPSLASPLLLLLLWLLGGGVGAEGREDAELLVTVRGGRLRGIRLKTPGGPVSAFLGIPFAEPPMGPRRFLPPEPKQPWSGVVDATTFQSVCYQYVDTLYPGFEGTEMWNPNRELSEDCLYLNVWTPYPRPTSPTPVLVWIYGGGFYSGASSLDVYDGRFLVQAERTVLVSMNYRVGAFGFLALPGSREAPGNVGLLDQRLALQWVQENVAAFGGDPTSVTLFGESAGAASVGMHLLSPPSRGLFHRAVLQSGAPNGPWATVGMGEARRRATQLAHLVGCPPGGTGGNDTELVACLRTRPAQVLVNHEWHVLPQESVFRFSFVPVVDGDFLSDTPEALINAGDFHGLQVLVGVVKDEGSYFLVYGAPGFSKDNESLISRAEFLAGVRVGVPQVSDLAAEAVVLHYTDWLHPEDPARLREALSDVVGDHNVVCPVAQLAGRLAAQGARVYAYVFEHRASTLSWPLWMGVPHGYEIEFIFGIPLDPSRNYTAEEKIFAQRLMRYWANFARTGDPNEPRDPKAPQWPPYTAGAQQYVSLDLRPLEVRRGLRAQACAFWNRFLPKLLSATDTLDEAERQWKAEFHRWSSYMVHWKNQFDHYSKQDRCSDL
Method in brief: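 Colorimetric read-out: DTNB detects thiocholine released when cellular AChE in SH-SY5Y cells hydrolyses acetylthiocholine. Cells attached overnight, received compound for 30 min at 37 C, then substrate mix for 90 min at 37 C.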

[8] = target: Acetylcholinesterase (Homo sapiens) (UniProt P22303); test: Acetylcholinesterase (AChE) small molecule antagonists: enzyme-based qHTS assay (AID 1347397; calls by dose curve; also: nearly all actives have a fitted effect of over 55% in size); conditions: Potency: AChE enzyme activity inhibition; outcome: AChE enzyme activity inhibition
Method in brief: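 Recombinant human AChE (50 mU/mL) preincubated with compound 30 min at room temperature; acetylthiocholine plus DTNB then added, and thiocholine formation read colorimetrically after 10 min at room temperature. DMSO served as vehicle control.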

[9] = target: Acetylcholinesterase (Homo sapiens) (UniProt P22303); test: Acetylcholinesterase (AChE) small molecule antagonists: fluorescence cell-based qHTS assay (AID 1347398; calls by dose curve; also: nearly all actives have a fitted effect of over 50% in size); conditions: Potency: AChE activity; outcome: AChE activity
Method in brief: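 SH-SY5Y cells (2000/well), attached overnight, incubated with compound 30 min at 37 C. Acetylthiocholine plus Thiolite Green then added for 40 min at room temperature. Thiocholine fluorescence (Ex/Em 490/520 nm) reports cellular AChE activity.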

[10] = target: Acetylcholinesterase (Homo sapiens) (UniProt P22303); test: Acetylcholinesterase (AChE) small molecule antagonists: enzyme-based qHTS assay with human liver microsomes (AID 1347399; calls by dose curve; also: nearly all actives have a fitted effect of over 60% in size); conditions: Potency: qHTS inhibition; outcome: qHTS inhibition
Method in brief: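 Recombinant human AChE (50 mU/mL in the enzyme mix) and human liver microsomes (0.25 mg/mL final) were preincubated with compound and NADPH (0.25 mg/mL final) for 30 min at 37 C. Acetylthiocholine/DTNB was then added; thiocholine was read colorimetrically after 10 min at room temperature.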

[11] = target: Cytochrome P450 2D6 (Homo sapiens) (UniProt P10635); test: Cytochrome P450 Family 2 Subfamily D Member 6 (CYP2D6) small molecule antagonists: luciferase reporter qHTS assay (AID 1671196); also: nearly all actives have a fitted effect of over 50% in size; also: potency is read from the fitted curve at half-maximal effect; as to activity change, negative = inhibition: series mostly up to about 120 µM
Cytochrome P450 2D6 (Homo sapiens), sequence (P10635 whole entry, looked up): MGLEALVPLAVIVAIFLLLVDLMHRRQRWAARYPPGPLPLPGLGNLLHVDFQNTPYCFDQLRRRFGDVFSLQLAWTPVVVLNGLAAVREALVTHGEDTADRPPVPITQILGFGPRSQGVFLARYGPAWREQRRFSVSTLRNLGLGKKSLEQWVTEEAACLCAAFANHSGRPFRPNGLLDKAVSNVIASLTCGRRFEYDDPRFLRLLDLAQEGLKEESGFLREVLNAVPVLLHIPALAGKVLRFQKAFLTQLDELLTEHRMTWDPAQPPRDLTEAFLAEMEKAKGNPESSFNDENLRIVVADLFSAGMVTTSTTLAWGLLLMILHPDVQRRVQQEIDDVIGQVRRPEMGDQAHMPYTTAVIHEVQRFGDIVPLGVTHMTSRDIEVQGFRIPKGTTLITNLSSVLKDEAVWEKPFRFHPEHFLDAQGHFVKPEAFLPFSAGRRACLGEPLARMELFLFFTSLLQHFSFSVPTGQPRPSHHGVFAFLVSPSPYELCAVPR
Method in brief: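 Read-out is luminescence from luciferin formed by CYP2D6 turnover of a proluciferin substrate, recorded as relative luminescence units. Reactions ran 1 h at room temperature after NADPH regeneration solution was added.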

[12] = target: Cytochrome P450 2C19 (Homo sapiens) (UniProt P33261); test: Cytochrome P450 Family 2 Subfamily C Member 19 (CYP2C19) small molecule antagonists: luciferase reporter qHTS assay (AID 1671197); also: nearly all actives have a fitted effect of over 65% in size; also: potency is read from the fitted curve at half-maximal effect; as to activity change, negative = inhibition: series mostly up to about 120 µM
Cytochrome P450 2C19 (Homo sapiens), sequence (P33261 whole entry, looked up): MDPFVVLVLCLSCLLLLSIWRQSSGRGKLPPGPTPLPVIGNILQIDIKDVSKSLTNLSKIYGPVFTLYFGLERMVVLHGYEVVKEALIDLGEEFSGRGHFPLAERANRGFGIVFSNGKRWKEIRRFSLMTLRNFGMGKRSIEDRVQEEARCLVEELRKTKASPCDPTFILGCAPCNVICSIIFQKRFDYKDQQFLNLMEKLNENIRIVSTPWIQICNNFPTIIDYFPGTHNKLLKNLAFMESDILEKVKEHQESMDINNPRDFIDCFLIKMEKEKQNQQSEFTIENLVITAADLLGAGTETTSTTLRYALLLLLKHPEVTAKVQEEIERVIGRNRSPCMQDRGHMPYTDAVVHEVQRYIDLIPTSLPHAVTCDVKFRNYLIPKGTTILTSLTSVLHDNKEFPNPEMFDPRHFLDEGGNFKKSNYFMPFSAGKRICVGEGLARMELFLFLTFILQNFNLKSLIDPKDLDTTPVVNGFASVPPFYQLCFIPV
Method in brief: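 P450-Glo CYP2C19 system: enzyme-substrate mix with compound 10 min at room temperature, then NADPH regeneration solution, 1 h at 37C. Proluciferin-to-luciferin conversion detected by luminescence after 20 min with detection reagent; ketoconazole as positive control.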

[13] = target: Cytochrome P450 2C9 (Homo sapiens) (UniProt P11712); test: Cytochrome P450 Family 2 Subfamily C Member 9 (CYP2C9) small molecule antagonists: luciferase reporter qHTS assay (AID 1671198); also: nearly all actives have a fitted effect of over 50% in size; also: potency is read from the fitted curve at half-maximal effect; as to activity change, negative = inhibition: series mostly up to about 120 µM
Cytochrome P450 2C9 (Homo sapiens), sequence (P11712 whole entry, looked up): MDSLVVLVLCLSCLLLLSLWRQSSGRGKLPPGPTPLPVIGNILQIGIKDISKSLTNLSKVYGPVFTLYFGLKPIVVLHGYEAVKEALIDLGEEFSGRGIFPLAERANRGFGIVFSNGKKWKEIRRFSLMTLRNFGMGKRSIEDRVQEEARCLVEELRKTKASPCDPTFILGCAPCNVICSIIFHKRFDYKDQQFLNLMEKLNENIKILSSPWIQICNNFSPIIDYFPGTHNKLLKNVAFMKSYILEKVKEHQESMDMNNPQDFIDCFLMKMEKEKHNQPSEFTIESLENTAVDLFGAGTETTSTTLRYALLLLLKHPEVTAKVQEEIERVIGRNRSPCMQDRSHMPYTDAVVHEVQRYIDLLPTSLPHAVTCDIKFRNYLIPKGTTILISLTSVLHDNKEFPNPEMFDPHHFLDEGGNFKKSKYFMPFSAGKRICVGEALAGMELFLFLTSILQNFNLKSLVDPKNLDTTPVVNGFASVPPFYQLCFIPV
Method in brief: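 P450-Glo proluciferin substrate with CYP2C9 enzyme; 10 min RT preincubation, then NADPH regeneration 1 h at 37C; luciferin detection reagent 20 min RT, luminescence in relative luminescence units.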

[14] = target: Voltage-gated inwardly rectifying potassium channel KCNH2 (Homo sapiens) (UniProt Q12809); test: Human Ether-a-go-go-Related Gene (hERG) channel small molecule antagonists: fluorescence cell-based qHTS assay (AID 1671200);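 also: hERG-expressing U2OS cells given a thallium stimulus after FluxOR II dye loading; series mostly up to about 77 µM; nearly all actives have a fitted effect of over 50% in size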
Voltage-gated inwardly rectifying potassium channel KCNH2 (Homo sapiens), sequence (Q12809 whole entry, looked up): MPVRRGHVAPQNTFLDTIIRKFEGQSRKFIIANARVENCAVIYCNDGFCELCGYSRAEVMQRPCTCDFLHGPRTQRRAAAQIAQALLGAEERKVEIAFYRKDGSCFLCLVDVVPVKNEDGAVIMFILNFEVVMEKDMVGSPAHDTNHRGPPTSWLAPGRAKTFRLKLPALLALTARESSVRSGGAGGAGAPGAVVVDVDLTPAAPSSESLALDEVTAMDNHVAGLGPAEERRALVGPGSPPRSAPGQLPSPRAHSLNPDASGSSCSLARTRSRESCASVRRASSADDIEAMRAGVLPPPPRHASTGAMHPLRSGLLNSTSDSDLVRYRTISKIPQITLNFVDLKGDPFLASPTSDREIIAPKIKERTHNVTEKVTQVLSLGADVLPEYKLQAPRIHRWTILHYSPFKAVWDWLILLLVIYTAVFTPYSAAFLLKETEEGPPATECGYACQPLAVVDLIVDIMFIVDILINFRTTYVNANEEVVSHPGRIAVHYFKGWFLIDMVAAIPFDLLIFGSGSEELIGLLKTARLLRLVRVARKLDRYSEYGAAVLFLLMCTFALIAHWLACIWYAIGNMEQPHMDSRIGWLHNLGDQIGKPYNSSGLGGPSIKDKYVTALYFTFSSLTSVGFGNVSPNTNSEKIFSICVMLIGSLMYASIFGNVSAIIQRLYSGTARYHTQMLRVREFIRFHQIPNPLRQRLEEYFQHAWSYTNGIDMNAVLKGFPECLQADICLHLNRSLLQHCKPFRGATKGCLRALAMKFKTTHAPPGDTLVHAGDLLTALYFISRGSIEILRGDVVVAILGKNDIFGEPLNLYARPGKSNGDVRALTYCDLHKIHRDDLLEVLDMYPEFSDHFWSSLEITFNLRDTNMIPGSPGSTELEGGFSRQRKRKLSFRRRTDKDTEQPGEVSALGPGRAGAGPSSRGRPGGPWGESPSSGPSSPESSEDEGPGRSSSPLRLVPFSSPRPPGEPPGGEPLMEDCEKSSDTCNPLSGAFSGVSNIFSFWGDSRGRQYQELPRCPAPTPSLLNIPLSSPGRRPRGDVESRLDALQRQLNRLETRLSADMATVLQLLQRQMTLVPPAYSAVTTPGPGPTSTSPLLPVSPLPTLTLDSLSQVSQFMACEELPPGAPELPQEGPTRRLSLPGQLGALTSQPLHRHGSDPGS
Method in brief: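 Channel function was assessed by thallium flux. Cells seeded the previous day and kept at 37 C took up FluxOR II dye over 1 h in the dark at room temperature, then sat another 10 min before stimulation.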

[15] = target: Cytochrome P450 3A4 (Homo sapiens) (UniProt P08684); test: Cytochrome P450 Family 3 Subfamily A Member 4 (CYP3A4) small molecule antagonists: luciferase reporter qHTS assay (AID 1671201); also: nearly all actives have a fitted effect of over 50% in size; also: potency is read from the fitted curve at half-maximal effect; as to activity change, negative = inhibition: series mostly up to about 120 µM
Cytochrome P450 3A4 (Homo sapiens), sequence (P08684 whole entry, looked up): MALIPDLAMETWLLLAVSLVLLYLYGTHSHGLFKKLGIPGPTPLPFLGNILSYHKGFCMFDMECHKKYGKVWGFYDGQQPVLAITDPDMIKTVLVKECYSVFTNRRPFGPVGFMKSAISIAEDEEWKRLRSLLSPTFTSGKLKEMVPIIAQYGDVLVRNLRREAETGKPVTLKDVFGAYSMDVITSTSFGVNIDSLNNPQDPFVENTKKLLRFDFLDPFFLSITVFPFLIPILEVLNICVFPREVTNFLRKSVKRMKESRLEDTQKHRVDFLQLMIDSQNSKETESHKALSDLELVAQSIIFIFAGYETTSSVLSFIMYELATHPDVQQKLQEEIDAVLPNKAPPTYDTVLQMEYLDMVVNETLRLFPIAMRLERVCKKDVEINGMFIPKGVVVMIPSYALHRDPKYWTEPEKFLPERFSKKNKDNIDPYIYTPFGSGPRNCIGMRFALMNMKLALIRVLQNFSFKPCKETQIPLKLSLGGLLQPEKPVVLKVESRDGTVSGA
Method in brief: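 Compounds in DMSO were pin-transferred onto CYP3A4 enzyme-substrate mix and held 10 min at room temperature. NADPH regenerating solution started the reaction for 1 h; luciferin detection reagent stopped it, and luminescence was read after 20 min.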

[16] = Caspase-3/7 induction in CHO-K1 cells by small molecules, qHTS assay (AID 1346980); also: nearly all actives have a fitted effect of over 15% in size
Method in brief: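 Wild-type CHO-K1 cells exposed to compounds for 17hr at 37 C, 5% CO2. Caspase-3/7 activity then measured by Caspase-Glo 3/7 luminescence after 30min at room temperature.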

[17] = target: Cytochrome P450 1A2 (Homo sapiens) (UniProt P05177); test: Cytochrome P450 Family 1 Subfamily A Member 2 (CYP1A2) small molecule antagonists: luciferase reporter qHTS assay (AID 1671199); also: nearly all actives have a fitted effect of over 50% in size; also: potency is read from the fitted curve at half-maximal effect; as to activity change, negative = inhibition: series mostly up to about 120 µM
Cytochrome P450 1A2 (Homo sapiens), sequence (P05177 whole entry, looked up): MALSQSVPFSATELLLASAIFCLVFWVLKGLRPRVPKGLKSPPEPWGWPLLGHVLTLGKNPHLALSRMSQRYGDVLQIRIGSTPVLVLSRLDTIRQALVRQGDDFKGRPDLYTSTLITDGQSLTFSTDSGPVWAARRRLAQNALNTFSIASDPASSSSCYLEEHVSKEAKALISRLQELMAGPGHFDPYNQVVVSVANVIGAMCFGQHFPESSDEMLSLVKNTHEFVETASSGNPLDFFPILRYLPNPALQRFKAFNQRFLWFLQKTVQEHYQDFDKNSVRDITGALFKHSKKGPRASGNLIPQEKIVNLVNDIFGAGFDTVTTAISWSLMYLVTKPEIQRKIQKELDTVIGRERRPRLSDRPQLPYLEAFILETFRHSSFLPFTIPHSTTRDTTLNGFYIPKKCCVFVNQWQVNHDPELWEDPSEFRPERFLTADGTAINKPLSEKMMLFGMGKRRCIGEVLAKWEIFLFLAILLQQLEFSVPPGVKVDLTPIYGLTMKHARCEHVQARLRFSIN
Method in brief: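 P450-Glo CYP1A2, 1536-well qHTS: enzyme/proluciferin substrate + cpd (DMSO), 10 min RT; NADPH regen, 1 h RT; detection reagent, 20 min; luminescence, RLU.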
% is scaled to controls: 0 for no effect and ±100 for the full control effect.

Cc1ccc2c(c1)C1CN(C)CCC1N2 (configuration not stated)
inactive: activity change, negative = cytotoxicity [1] -2.08% [at 19 µM] | activity change, negative = cytotoxicity [2] -0.14% [at 19 µM] | activation [3] -3.35% [at 19 µM] | max activation [4] 1.15% | Potency [5] | Potency [6] | activity, negative = inhibition [7] -0.458% [at 23.6 µM] | activity change, negative = inhibition [8] 0.554% [at 23.6 µM] | activity change, negative = inhibition [9] -10.6% [at 23.8 µM] | activity change, negative = inhibition [10] -0.336% [at 23.6 µM] | activity change, negative = inhibition [12] -12.5% [at 23.6 µM] | activity change, negative = inhibition [13] 0.693% [at 23.6 µM] | activity change, negative = inhibition [14] -9.94% [at 15.8 µM] | activity change, negative = inhibition [15] 8.41% [at 23.6 µM]
active: Potency [11] 4.25 µM

Clc1cc2c(cc1Cl)Oc1cc(Cl)c(Cl)cc1O2
inactive: activity change, negative = cytotoxicity [1] 8.13% [at 0.349 µM] | activity change, negative = cytotoxicity [2] -3.38% [at 0.349 µM] | activation [3] -4.83% [at 0.349 µM] | activity, negative = inhibition [7] -1.29% [at 0.435 µM] | activity change, negative = inhibition [8] 0.681% [at 0.435 µM] | activity change, negative = inhibition [9] 4.87% [at 0.439 µM] | activity change, negative = inhibition [10] -0.563% [at 0.435 µM] | activity change, negative = inhibition [11] -1.99% [at 0.435 µM] | activity change, negative = inhibition [12] -2.53% [at 0.435 µM] | activity change, negative = inhibition [13] 2.52% [at 0.435 µM] | activity change, negative = inhibition [14] 4.67% [at 0.29 µM] | activity change, negative = inhibition [15] -0.782% [at 0.435 µM]

O=C(O)C(F)(F)C(F)(F)C(F)(F)C(F)(F)C(F)(F)C(F)(F)F
active: Potency [13] 6.33 µM
inactive: Potency [1] | outcome [16] | Potency [2] | Potency [3] | Potency [9] | Potency [10] | Potency [11] | Potency [12] | Potency [14] | Potency [15]

Cc1ccc2cc(C)ccc2c1
inactive: Potency [1] | outcome [16] | Potency [2] | Potency [7] | Potency [8] | Potency [9] | Potency [10] | Potency [11] | Potency [12] | Potency [13] | Potency [14] | Potency [15]

COP(=O)(O)OC
inactive: Potency [1] | outcome [16] | Potency [2] | Potency [3] | Potency [7] | Potency [8] | Potency [9] | Potency [10] | Potency [13] | Potency [14] | Potency [15]
active: Potency [12] 18.5 µM

Cc1cccc2sc3nncn3c12
active: Potency [7] 39.9 µM | Potency [11] 15.9 µM | Potency [17] 31.7 µM | Potency [15] 20 µM
inactive: Potency [1] | outcome [16] | Potency [2] | Potency [8] | Potency [10] | Potency [12] | Potency [13] | Potency [14]

CCOC(=O)Nc1cccc(OC(=O)Nc2ccccc2)c1
active: Potency [3] 30.6 µM | Potency [12] 20 µM
inactive: Potency [1] | outcome [16] | Potency [2] | Potency [8] | Potency [9] | Potency [10] | Potency [14]

CC(Cc1ccccc1)NCCn1cnc2c1c(=O)n(C)c(=O)n2C (configuration not stated)
active: Potency [11] 4.96 µM | Potency [12] 78.7 µM
inactive: outcome [16] | Potency [2] | Potency [7] | Potency [9] | Potency [10] | Potency [13]

CC(=NC#N)N(C)Cc1ccc(Cl)nc1
inactive: Potency [1] | outcome [16] | Potency [2] | Potency [3] | Potency [8] | Potency [9] | Potency [10] | Potency [11] | Potency [17] | Potency [14] | Potency [15]

CC(Cl)(Cl)Cl
inactive: Potency [1] | Potency [2] | Potency [3] | Potency [8] | Potency [9] | Potency [10] | Potency [11] | Potency [12] | Potency [13] | Potency [17] | Potency [14] | Potency [15]

C=CCCC#N
inactive: Potency [1] | outcome [16] | Potency [2] | Potency [8] | Potency [9] | Potency [10] | Potency [13] | Potency [14] | Potency [15]
active: Potency [11] 38.9 µM | Potency [12] 61.7 µM

O=P(O)(O)c1ccccc1
inactive: Potency [1] | outcome [16] | Potency [2] | Potency [3] | Potency [9] | Potency [10] | Potency [12] | Potency [13] | Potency [17] | Potency [14] | Potency [15]

Cn1c(N)nc2c3cccnc3ccc21
inactive: outcome [16] | Potency [8] | Potency [10] | Potency [12] | Potency [13] | Potency [14] | Potency [15]
active: Potency [1] 51.8 µM | Potency [3] 51.8 µM | Potency [11] 12 µM | Potency [17] 16.9 µM
